Design in all cases: species or system human, MV4-11 + K-562 + COLO205 + SK-N-BE2 + OVCAR-8
The subject of one test is ACAD11. The settings on record: read-out: apparent Kd, n = 1.
The test system of a further test is ATR. The settings on record: read-out: apparent Kd, n = 1.
The test system of another test is FGFR1. The settings on record: read-out: apparent Kd, n = 1.
Another test has as its system FRK. The following applies: read-out: apparent Kd, n = 1.
A further test deals with MAPKAPK2. The following applies: read-out: apparent Kd, n = 1.
The subject of a further test is NLK. The following applies: read-out: apparent Kd, n = 1.
The next test has as its system PRKCB. The settings on record: read-out: apparent Kd, n = 1.
The subject of a further test is JAK2. The following applies: read-out: apparent Kd, compound concentrations: 100 nM and 1000 nM (sheet 'Samples'), n = 1.
The subject of a further test is CDK5. The following applies: read-out: apparent Kd, compound concentrations: 100 nM and 1000 nM (sheet 'Samples'), n = 1.
A further test deals with IRAK4. The following applies: read-out: apparent Kd, n = 1.
In the next test the test system is JAK1. The settings on record: read-out: apparent Kd, compound concentrations: 100 nM and 1000 nM (sheet 'Samples'), n = 1.
In the next test the test system is MAP4K1. The following applies: read-out: apparent Kd, n = 1.
The test system of a further test is STK26. The following applies: read-out: apparent Kd, n = 1.
The next test deals with ULK3. The following applies: read-out: apparent Kd, compound concentrations: 100 nM and 1000 nM (sheet 'Samples'), n = 1.
The subject of another test is CDC7. The following applies: read-out: apparent Kd; compound concentrations: 100 nM and 1000 nM (sheet 'Samples'), CATDS: 3.6033754639237303E-2; n = 1.
The next test deals with MAP2K1. The settings on record: read-out: apparent Kd; compound concentrations: 100 nM and 1000 nM (sheet 'Samples'), CATDS: 3.7479108323340499E-3; n = 1.
Another test relates to PIK3CA. The following applies: read-out: apparent Kd; compound concentrations: 100 nM and 1000 nM (sheet 'Samples'), CATDS: 3.6748488763129201E-2; n = 1.
The mark [1] stands for this setting: compound concentrations:100 nM and 1000 nM (sheet 'Samples').

The structures appear in SMILES notation. Like-named read-outs stand apart in the source and are kept apart here.

Regarding `Cl.Cl.NCC(C(=O)Nc1cc(Br)c(-c2ccnc3[nH]ccc23)s1)c1ccccc1.NCC(C(=O)Nc1cc(Br)c(-c2ccnc3[nH]ccc23)s1)c1ccccc1` (stereo not shown) [GSK1269851A], the potency estimated from few doses was 1260 nM in the test on ACAD11 (setting [1]), 889 nM with ATR (setting [1]), 1730 nM with FGFR1 (setting [1]) and 846 nM with FRK (setting [1]).

Take `CC(C)N1CCC(n2cnc(-c3ccc(F)cc3)c2-c2ccnc(N)n2)CC1` [SB-223132]: the values for the potency estimated from few doses in the test on FGFR1 (setting [1]), in the test on MAPKAPK2 (setting [1]) and with NLK (setting [1]) were 2190 nM, 7.02 nM and 195 nM, respectively.

Regarding `CN1C[C@@H]2Cn3c(c(C4=C(c5cn(C)c6ccccc56)C(=O)NC4=O)c4ccccc43)C[C@H]2C1.Cl` [RO0320234-001], the potency estimated from few doses in the test with ATR (setting [1]) is 438 nM; in the test with FRK (setting [1]), 290 nM; in the test with PRKCB (compound concentrations: 100 nM and 1000 nM (sheet 'Samples'), CATDS: 3.7076657703329602E-2), 28.4 nM.

For the compound `CCn1c(-c2nonc2N)nc2c(C#CCN)ncc(OCCCN)c21.O=C(O)C(F)(F)F` [GSK561866B], the potency estimated from few doses in the test with JAK2 (CATDS: 0.29802313015986498) is 12.9 nM.

As to `Clc1cc(Cl)cc(Nc2ccnc(Nc3cc(Cl)cc(Cl)c3)n2)c1` [GSK175726A], the potency estimated from few doses in the test on ATR (compound concentrations: 100 nM and 1000 nM (sheet 'Samples'), CATDS: 1.4419933534352201E-2) is 267 nM; in the test with FRK (compound concentrations: 100 nM and 1000 nM (sheet 'Samples'), CATDS: 1.3675373024535401E-2), 305 nM; in the test on JAK2 (CATDS: 2.01521439750539E-2), 131 nM.

Turning to `NCCNS(=O)(=O)c1ccc(-c2ccnc3[nH]ccc23)cc1` [GSK977617A], the potency estimated from few doses in the test on FRK (setting [1]) was 832 nM.

Consider `COc1ccc(Nc2ncc(C#N)c(Nc3ccccc3C(N)=O)n2)cc1N1CCN(C)CC1.Cl` [GSK1558669A], for which the potency estimated from few doses with CDK5 (CATDS: 1.3495473564992901E-2) was 85 nM; with FGFR1 (compound concentrations: 100 nM and 1000 nM (sheet 'Samples'), CATDS: 1.43157906499466E-2), 74.1 nM; in the test on IRAK4 (compound concentrations: 100 nM and 1000 nM (sheet 'Samples'), CATDS: 1.0871423307460401E-2) it was 148 nM; with JAK1 (CATDS: 1.7272230930398098E-2), 49.5 nM; in the test with MAP4K1 (compound concentrations: 100 nM and 1000 nM (sheet 'Samples'), CATDS: 8.9293608568362503E-3) it was 270 nM; in the test on STK26 (compound concentrations: 100 nM and 1000 nM (sheet 'Samples'), CATDS: 6.0521031511701004E-3), 1650 nM. In the test with ULK3 (CATDS: 2.8443328776369899E-2), the potency estimated from few doses was 20 nM.

For the compound `Cl.Nc1c(C(=O)c2cccc(C#CCN3CCCCC3)c2)cnn1-c1ccc(F)cc1` [RO1154461-001], the potency estimated from few doses in the test with FGFR1 (compound concentrations: 100 nM and 1000 nM (sheet 'Samples'), CATDS: 1.0359283946495801E-2) was 1680 nM; with FRK (compound concentrations: 100 nM and 1000 nM (sheet 'Samples'), CATDS: 1.2851217136808301E-2), 829 nM; in the test on JAK1 (CATDS: 1.11252993768114E-2) it was 1290 nM; with JAK2 (CATDS: 2.2434778262680002E-2), 240 nM.

As for `Cc1ccc2c(-c3ccncc3)c(-c3ccc(F)cc3)nn2c1.Cl` [GW461484A], the potency estimated from few doses in the test with ATR (setting [1]) is 838 nM; in the test with FRK (setting [1]) it was 887 nM; in the test with MAPKAPK2 (setting [1]) it was 573 nM.

On to `CCn1c(-c2nonc2N)nc2c(C#CC(C)(C)O)nc(OCCN)cc21.CCn1c(-c2nonc2N)nc2c(C#CC(C)(C)O)nc(OCCN)cc21.Cl.Cl` [GSK902056A], for which the potency estimated from few doses in the test on PRKCB (setting [1]) is 1980 nM.

For `CNC(=O)c1ccccc1Nc1nc(Nc2ccc(N3CCOCC3)cc2)ncc1Cl.Cl` [GSK1576028A], the potency estimated from few doses in the test with FGFR1 (setting [1]) is 844 nM; in the test with IRAK4 (setting [1]), 593 nM; in the test on MAP4K1 (setting [1]), 387 nM; with STK26 (setting [1]), 1360 nM.

`CCn1c(-c2nonc2N)nc2c(-c3ccccc3)ncc(OCCCN)c21.CCn1c(-c2nonc2N)nc2c(-c3ccccc3)ncc(OCCCN)c21.O=C(O)C(F)(F)F.O=C(O)C(F)(F)F` [GSK260205A]: the potency estimated from few doses in the test on CDC7 was 714 nM; in the test on MAPKAPK2 (compound concentrations: 100 nM and 1000 nM (sheet 'Samples'), CATDS: 0.102958619201112), 74.4 nM; in the test with NLK (compound concentrations: 100 nM and 1000 nM (sheet 'Samples'), CATDS: 6.7931350663373802E-2) it was 162 nM.

For `Cn1ncc2c(N)ncnc21` [SKF-18267], the potency estimated from few doses in the test on ACAD11 (compound concentrations: 100 nM and 1000 nM (sheet 'Samples'), CATDS: 4.0481268472205602E-3) was 1300 nM; in the test with ATR (compound concentrations: 100 nM and 1000 nM (sheet 'Samples'), CATDS: 6.4256483449106902E-3) it was 516 nM; in the test with CDK5 (CATDS: 4.5442394594478004E-3), 993 nM; in the test with FGFR1 (compound concentrations: 100 nM and 1000 nM (sheet 'Samples'), CATDS: 4.74692919335207E-3), 905 nM; in the test on FRK (compound concentrations: 100 nM and 1000 nM (sheet 'Samples'), CATDS: 7.1234836872725703E-3) it was 436 nM; in the test with IRAK4 (compound concentrations: 100 nM and 1000 nM (sheet 'Samples'), CATDS: 3.8610933772381499E-3) it was 1460 nM. For the same compound, the potency estimated from few doses in the test with JAK1 (CATDS: 4.8033962123192799E-3) is 883 nM; in the test on JAK2 (CATDS: 4.4372825621257503E-3), 1050 nM; in the test with MAP2K1 it was 1590 nM; with MAP4K1 (compound concentrations: 100 nM and 1000 nM (sheet 'Samples'), CATDS: 5.1468947283468203E-3) it was 769 nM; with MAPKAPK2 (compound concentrations: 100 nM and 1000 nM (sheet 'Samples'), CATDS: 4.1039976146892603E-3), 1250 nM; in the test on PIK3CA, 53.3 nM. Besides, the potency estimated from few doses in the test on PRKCB (compound concentrations: 100 nM and 1000 nM (sheet 'Samples'), CATDS: 3.7264433576920599E-3) was 1610 nM; in the test with ULK3 (CATDS: 5.6428686263863704E-3) it was 647 nM.

As to `Cc1cccc2c(-c3ccncn3)c(-c3ccc(F)cc3)nn12` [GW515532X], the potency estimated from few doses in the test on MAPKAPK2 (compound concentrations: 100 nM and 1000 nM (sheet 'Samples'), CATDS: 0.245203674473806) is 1400 nM.

The values are drawn from PMC11062922 (Nature Chemical Biology, 2023).
